PubChem BioAssay (NCATS)
Records with an inconclusive call do not appear. Active and inactive are the calls of the source. Calls come from the whole dose curve; as a rule, active = well fitted cell-killing curve with a large enough effect; inconclusive = small, poorly fitted or top-dose-only effect, or effect the other way; inactive = no such curve, though single readings can be large or run the other way.

assay: Quantitative High-Throughput drug screen in 47 multiple myeloma cell lines against the NCATS MIPE library collection: ARD_JJKsccE7 cell viability assay (AID 1918929); settings: ARD myeloma cell line viability, CellTiter-Glo, 48 h; series mostly up to 45.8 µM
Source text: PI: Beverly A. Mock Ph.D.
Laboratory of Cancer Biology and Genetics,
Center for Cancer Research, National Cancer Institute,
National Institute of Health, Bethesda, Maryland
Drug resistance and disease progression are common in multiple myeloma (MM) patients, underscoring the need for new therapeutic combinations. […] We hypothesized that effective combinations would reduce MYC expression and enhance p16 activity. […] These preclinical data identify potentially useful drug combinations for evaluation in drug-resistant MM and reveal potential mechanisms of combined drug sensitivity.
Described herein is the primary MIPE qHTS used to cherrypick compounds. Validated compounds were then further tested for potential synergistic activiy.
[1] Peat TJ, Gaikwad SM, Dubois W, Gyabaah-Kessie N, Zhang S, Gorjifard S, Phyo Z, Andres M, Hughitt VK, Simpson RM, Miller MA, Girvin AT, Taylor A, Williams D, D'Antonio N, Zhang Y, Rajagopalan A, Flietner E, Wilson K, Zhang X, Shinn P, Klumpp-Thomas C, McKnight C, Itkin Z, Chen L, Kazandijian D, Zhang J, Michalowski AM, Simmons JK, Keats J, Thomas CJ, Mock BA. Drug combinations identified by high-throughput screening promote cell cycle transition and upregulate Smad pathways in myeloma. Cancer Lett. 2023 Aug 1;568:216284. doi: 10.1016/j.canlet.2023.216284. Epub 2023 Jun 24. PMID: 37356470; PMCID: PMC10408729.
SEQUENCE No. (e.g., 1, 2, 3, etc.); […] (e.g., Cells, Incubation, Reagent, etc.); VALUE and DESCRIPTION.
1; Cells; 5 uL; white, solid bottom 1536-well Greiner assay plate.
2; Compounds; 23 nL; Kalypsis pin tool (Wako USA) equipped with a 1536-well pin head to transfer to the assay plates.
3; Incubation; 48 hours; 37C incubation.
4; Reagent;5uL; CellTiter Glo (Promega).
5; Detector; 425V; Luminescence; Viewlux PerkinElmer.
NOTES (numbers refer to Sequence numbers above)
1. The cell-based screening methods employed in this study were like those previously published. Briefly, the corresponding myeloma cell lines were screened in 1,536-well plates with 500 cells, 5-uL per well for inhibition of cell viability (assessed by measuring ATP levels with CellTiterGlo).
2. NCATS MIPE 4.0 library of approved and investigational drugs were added using the Kalypsis pin tool. Wells treated with DMSO only for 100% viability and media only wells for 0% viability were used as controls.
3. The assay plates were covered and incubated for 48 hours in a 37C, 5% CO2 incubator with controlled humidity.
4. After 48 hours, CellTilter-GloTM luminescent substrate mix (Promega) reagent was added to the assay plate and plates we incubated for 5 min at room temperature.
5. Signal was measured as median relative luminescence units on a ViewLux (PerkinElmer) multiplate reader.
[1] Heske CM, Davis MI, Baumgart JT, Wilson K, Gormally MV, Chen L, Zhang X, Ceribelli M, Duveau DY, Guha R, Ferrer M, Arnaldez FI, Ji J, Tran HL, Zhang Y, Mendoza A, Helman LJ, Thomas CJ. Matrix Screen Identifies Synergistic Combination of PARP Inhibitors and Nicotinamide Phosphoribosyltransferase (NAMPT) Inhibitors in Ewing Sarcoma. Clin Cancer Res. 2017 Dec 1;23(23):7301-7311. doi: 10.1158/1078-0432.CCR-17-1121. Epub 2017 Sep 12. PMID: 28899971; PMCID: PMC6636827.
Potency is the fitted concentration of half-maximal effect.

Row | SMILES | Potency
1 | CCCC1OC2C[C@@H]3[C@H]4CCC5=CC(=O)C=C[C@]5(C)[C@H]4C(O)C[C@]3(C)[C@]2(C(=O)CO)O1 (stereo not given in full) | 11.8 nM (active)
2 | CN(C)S(=O)(=O)c1ccc2c(c1)C(=Cc1cc3c([nH]1)CCCC3)C(=O)N2 | 8330 nM (active)
3 | CC1(C)OC2CC3C4CC(F)C5=CC(=O)C=CC5(C)C4C(O)CC3(C)[C@]2(C(=O)CO)O1 (stereo not given in full) | 18.7 nM (active)
4 | CN1c2ccccc2C(=O)N2CCc3c([nH]c4ccccc34)C21 (stereo not given) | inactive
5 | C[C@H]1O[C@@H](n2cc(F)c(=O)[nH]c2=O)[C@H](O)[C@H]1O | 1320 nM (active)
6 | Oc1cc(O)cc(C=Cc2ccc(O)c(O)c2)c1 | 9350 nM (active)
7 | Cc1ccc2c(=O)c3cccc(CC(=O)O)c3oc2c1C | inactive
8 | COc1cc2nccc(Oc3ccc(NC(=O)Nc4cc(C)on4)c(Cl)c3)c2cc1OC | 6620 nM (active)
9 | CN(C)CCN(C)C(=O)c1ccc(NC(=O)Nc2ccc(-c3nc(N4CCOCC4)c4ccn(CC(F)(F)F)c4n3)cc2)cc1 | 23.5 nM (active)
10 | Cc1ccc(C(=O)N(CCCN)[C@@H](c2oc3cc(Cl)ccc3c(=O)c2Cc2ccccc2)C(C)C)cc1 | 1 nM (active)
11 | CCCCc1ccc(NS(=O)(=O)c2ccc(C)c(C(=O)N3CCN(c4cccc(C)c4C)CC3)c2)cc1 | inactive
12 | NCc1c[nH]c(=S)n1[C@H]1CCc2c(F)cc(F)cc2C1 | 26400 nM (active)
13 | CN(C)CCOc1ccc(C(=C(CCCl)c2ccccc2)c2ccccc2)cc1 | inactive
14 | CCCCCCOC(=O)N=C(N)c1ccc(NCc2nc3cc(C(=O)N(CCC(=O)OCC)c4ccccn4)ccc3n2C)cc1 | 14800 nM (active)
15 | COc1cc(C=CC(=O)O)ccc1O | inactive
16 | CC1C(=O)OC2C(O)C34C5CC(C(C)(C)C)C36C(OC(=O)C6O)OC4(C(=O)O5)C12O (stereo not given) | inactive
17 | CCCCC[C@H](O)C=C[C@H]1[C@H](O)CC(=O)[C@H]1CCCCCCC(=O)O | inactive
18 | CCOC(=O)N1CCN([N+]([O-])=NOc2cc(ON=[N+]([O-])N3CCN(C(=O)OCC)CC3)c([N+](=O)[O-])cc2[N+](=O)[O-])CC1 | 52.6 nM (active)
19 | CC(C)CN(C[C@@H](O)[C@H](Cc1ccccc1)NC(=O)O[C@H]1CO[C@H]2OCC[C@H]21)S(=O)(=O)c1ccc(N)cc1 | inactive
20 | CC1(C)C(N(O)C(=O)Nc2ccc(Cl)cc2)N(c2ccc(Cl)cc2)C(=O)N1CC(=O)NN=CC=Cc1ccc([N+](=O)[O-])o1 (stereo not given) | inactive

Row | SMILES | Potency
21 | C[C@H](c1ccc(F)cc1CCCC(=O)O)N(c1cc(F)ccc1F)S(=O)(=O)c1ccc(Cl)cc1 | inactive
22 | COc1ccc2cc1Oc1ccc(cc1)C[C@H]1c3cc(c(OC)cc3CCN1C)Oc1c(OC)c(OC)cc3c1[C@H](C2)N(C)CC3 | 6620 nM (active)
23 | Cc1ccc(S(=O)(=O)Nc2nc3ccccc3nc2Nc2ccc3nsnc3c2)cc1 | 724 nM (active)
24 | C[C@H]1[C@H](O)O[C@@H]2O[C@@]3(C)CC[C@@H]4[C@H](C)CC[C@@H]1[C@@]24OO3 | 4180 nM (active)
25 | C[C@@H](O)[C@H]1C(=O)N2C(C(=O)OCOC(=O)C(C)(C)C)=C(SC3CN(C4=NCCS4)C3)[C@H](C)[C@H]12 | inactive
26 | Cc1c(C(=O)Nc2ccc(N3C[C@@H](C)O[C@@H](C)C3)nc2)cccc1-c1ccc(OC(F)(F)F)cc1 | 935 nM (active)
27 | CS(=O)(=O)c1ccc(C2=C(c3ccccc3)C(=O)OC2)cc1 | inactive
28 | CO[C@@H]1C(N(C)C(=O)c2ccccc2)C[C@H]2O[C@]1(C)n1c3ccccc3c3c4c(c5c6ccccc6n2c5c31)C(=O)NC4=O (stereo not given in full) | 1870 nM (active)
29 | O=C(c1ccc(C(=O)N2CCC(N3CCCC3)CC2)c(Nc2ccccc2)c1)N1CCC(N2CCCC2)CC1 | inactive
30 | Cc1nc(NC(=O)N2CCC[C@@H]2C(N)=O)sc1-c1csc(C(C)(C)C)n1 | 372 nM (active)
31 | COc1cc(Cl)cn2c(-c3cccc(NC4CNC4)n3)cnc12 | 16600 nM (active)
32 | CN1CC(=O)N2C(Cc3c([nH]c4ccccc34)[C@H]2c2ccc3c(c2)OCO3)C1=O (stereo not given in full) | inactive
33 | COc1cc([C@@H]2c3cc4c(cc3[C@@H](O[C@@H]3O[C@@H]5CO[C@@H](C)O[C@@H]5[C@H](O)[C@@H]3O)[C@H]3COC(=O)[C@H]23)OCO4)cc(OC)c1O | inactive
34 | CCCCn1c(=O)n(Cc2ccccc2F)c(=O)c2[nH]c(Cc3ccc(NC(C)=O)cc3)nc21 | inactive
35 | CCCCC(F)(F)[C@@]1(O)CC[C@H]2[C@H](CC(=O)[C@@H]2CCCCCCC(=O)O)O1 | inactive
36 | COc1cc([C@H]2Oc3cc([C@H]4Oc5cc(O)cc(O)c5C(=O)[C@H]4O)ccc3O[C@H]2CO)ccc1O | inactive
37 | O=C(CC12CC3CC(CC(C3)C1)C2)Nc1cccc2nc(NCCNCCO)ccc12 | 18700 nM (active)
38 | N[C@@H](CC(=O)N1CCn2c(nnc2C(F)(F)F)C1)Cc1cc(F)c(F)cc1F | inactive
39 | CN(C)CC[C@H](CSc1ccccc1)Nc1ccc(S(=O)(=O)NC(=O)c2ccc(N3CCN(Cc4ccccc4-c4ccc(Cl)cc4)CC3)cc2)cc1[N+](=O)[O-] | 8330 nM (active)
40 | C[C@@]1(c2cc(-c3cncnc3)c(F)cc2F)CCSC(N)=N1 | 59 nM (active)
